From ChEMBL document CHEMBL3988442, “University of Dundee, Small-Polar-MMV Screening Library” (2021)
Screen size: about 66,000 compounds; about 960 (1.5%) showed an effect of 50% or more. The list comes from a sample in which strong results are over-represented; it also holds similar structures and randomly drawn compounds.

System: Trypanosoma brucei
Assay: Trypanosoma brucei 72 hour study
Type: functional, organism-based
Design: scale not given: in the data most compounds retested in dose-response had high values

Nc1cc(N2CCCC(CO)(Cc3ccccc3F)C2)nc(N)n1 (stereo unspecified)
Percent Effect (30 µM, 30.03 µM): 15.39%

CCn1nc2c(cc1=O)CN(Cc1coc(-c3ccccc3)n1)CC2
Percent Effect (30.3 µM, […]): 3.49%

CCOCC(=O)N1CCC2(CC1)COCCN2CCN(C)C.O=C(O)C(F)(F)F.O=C(O)C(F)(F)F
Percent Effect (30.3 µM, […]): -7.88%

CCCNC(c1ccc(F)cc1)c1cccnc1.Cl.Cl (stereo unspecified)
Percent Effect (30 µM, 30.03 µM): -17.83%

CN(C)C(=O)c1ccc(C2CCCNC2)nc1.Cl.Cl (stereo unspecified)
Percent Effect (30.3 µM, […]): -34.47%

Cl.c1nc(CCC2CCCN2)cc(N2CCCCCC2)n1 (stereo unspecified)
Percent Effect (30.3 µM, […]): -0.6472%

COc1ncccc1NC(=O)NCC1CC1
Percent Effect (30.3 µM, […]): 14.51%

COc1ncccc1NC(=O)NCC1CCS(=O)(=O)C1 (stereo unspecified)
Percent Effect (30 µM, 30.03 µM): 51.37%

CCN1CCC(CNC(=O)Nc2cccnc2OC)CC1
Percent Effect (30.3 µM, […]): 3.244%

CCOc1ccc(C(=O)N2CCCC(n3nc(C)nc3C)C2)cc1 (stereo unspecified)
Percent Effect (10 µM): -77.91%

Cc1nnc(N2CCCC3(CN(c4ccccn4)CCO3)C2)o1.O=C(O)C(F)(F)F (stereo unspecified)
Percent Effect (30.3 µM, […]): 1.863%

Cc1cc(NCc2cc(C)oc2C(F)(F)F)n2nc(C)cc2n1
Percent Effect (30 µM, 30.03 µM): 27.35%

COc1ccccc1C1(CNc2cc(C(=O)N(C)C)ccn2)CC1
Percent Effect (30 µM, 30.03 µM): -21.75%

COc1ccccc1C1(CNc2ccc(C(=O)N(C)C)cn2)CC1
Percent Effect (30 µM, 30.03 µM): -17.01%

COc1ccccc1C1(CNc2ccnc(C(=O)N(C)C)c2)CC1
Percent Effect (30 µM, 30.03 µM): 98.99%

CN(Cc1ccco1)C1COC2(CCN(Cc3nccs3)CC2)C1.O=C(O)C(F)(F)F.O=C(O)C(F)(F)F (stereo unspecified)
Percent Effect (30.3 µM, […]): -7.244%

Cl.c1nnc(Nc2cncc(C3CCCN3)n2)s1 (stereo unspecified)
Percent Effect (30.3 µM, […]): -8.347%

CC1(C)CC(N(Cc2ccccc2)Cc2cccnc2)CC(C)(C)N1.O=C(O)CC(O)(CC(=O)O)C(=O)O
Percent Effect (30.3 µM, […]): 27.73%

CC(C)CCN1C2(CCN(Cc3nccs3)C2)c2ccccc2S1(=O)=O.O=C(O)C(F)(F)F (stereo unspecified)
Percent Effect (30.3 µM, […]): 91.13%

Cc1ccc(C(=O)NCc2ccnc(C3CCCOC3)n2)s1 (stereo unspecified)
Percent Effect (30.3 µM, […]): 49.43%

Fc1ccc(-c2nccnc2C2CCCNC2)cc1 (stereo unspecified)
Percent Effect (30.3 µM, […]): -3.462%

CN1CCCc2c1nc1c(c2N)CCCC1.O=C(O)C(=O)O
Percent Effect (30.3 µM, […]): 6.357%

Cc1nc[nH]c1CN(Cc1ccccc1)C1CC(C)(C)NC(C)(C)C1.O=C(O)CC(O)(CC(=O)O)C(=O)O
Percent Effect (30.3 µM, […]): 9.969%

COc1ccnc(N2CCc3ccc(OC(F)F)cc3C2)n1
Percent Effect (30.3 µM, […]): 7.96%

CN(C)c1ccc(-c2cc(C(=O)O)cc(S(=O)(=O)NC3CC3)c2)cc1
Percent Effect (30 µM, 30.03 µM): 102.4%

Cc1c(Br)cc2c(c1C)OCC(N(C)C)C2=O (stereo unspecified)
Percent Effect (30.3 µM, […]): 0.8254%

COCCN1CC[C@H](OC)[C@@H]1Cc1ccccc1.O=C(O)C(F)(F)F
Percent Effect (30 µM, 30.03 µM): -24.73%

CCOC(=O)C1CC2(CCCCC2)N2CCC(=O)N12 (stereo unspecified)
Percent Effect (30.3 µM, […]): -30.31%

COc1ccc(CN2CCn3c(CO)nnc3C2)cc1CN1CCCC1.O=C(O)CC(O)(CC(=O)O)C(=O)O
Percent Effect (30.3 µM, […]): -29.63%

COc1cc(Cc2nc3c([nH]2)CC(C)(C)CNC3=O)cc(OC)c1
Percent Effect (30 µM, 30.03 µM): -74.64%

O=C(COCc1ccccc1Cl)N1CCN(c2ccc(Br)cn2)CC1
Percent Effect (30.3 µM, […]): 6.228%

NC(=O)c1c[nH]nc1NC(=O)c1cccc(Cl)c1
Percent Effect (30.3 µM, […]): -12.02%

CO[C@H]1CCN(c2nnc(C)s2)C[C@@H]1Cc1cccc(C)c1.O=C(O)C(F)(F)F
Percent Effect (30.3 µM, […]): 100.1%

CC(C)CNC(=O)[C@H]1CCS(=O)(=O)[C@@H]2CN(Cc3ccc(Cl)cc3)C[C@H]12.O=C(O)C(F)(F)F
Percent Effect (30 µM, 30.03 µM): 63.22%

CC(C)n1ccnc1C1CCCN(c2ccnc3ccccc23)C1 (stereo unspecified)
Percent Effect (30 µM, 30.03 µM): 44.45%

CCn1nc(C)c2nc(C(C)C)nc(NCC(=O)N3CCOCC3)c21
Percent Effect (30.3 µM, […]): -23.63%

Cc1cc(-c2cnc(NCc3ccncc3)nc2C(C)C)on1
Percent Effect (30.3 µM, […]): 23.52%

Cc1nc(C)c(C(=O)N2Cc3ccccc3OCC2CN(C)C)o1.Cl.Cl (stereo unspecified)
Percent Effect (30.3 µM, […]): -20.04%

COc1cccc(N2CCN(CC(O)c3ccc(C)cc3)CC2)c1 (stereo unspecified)
Percent Effect (30 µM, 30.03 µM): 17.53%

COCCN1CC[C@@H]2CN(Cc3nccn3C)C[C@@H]2C1.O=C(O)C(F)(F)F.O=C(O)C(F)(F)F
Percent Effect (30 µM, 30.03 µM): 27.97%

Cc1nc(CN2CCCC(N(C)CCCc3ccccc3)C2)no1 (stereo unspecified)
Percent Effect (30.3 µM, […]): -9.572%

CCCOCCCNc1nccc(-c2cn(C)nc2C)n1
Percent Effect (30 µM, 30.03 µM): 60.81%

COc1ccc(N2CCN(C(=O)[C@H]3[C@@H]4CNC[C@@H]43)CC2(C)C)cc1
Percent Effect (30 µM, 30.03 µM): -58.92%

Cc1cc2occ(CC(=O)N3CCC(O)(CN(C)C)C3)c2cc1Cl (stereo unspecified)
Percent Effect (30.3 µM, […]): 99.94%

CN(C)C(=O)[C@H]1C[C@H]2OCC[C@H]2N(Cc2ccc3ccccc3n2)C1.O=C(O)C(F)(F)F.O=C(O)C(F)(F)F
Percent Effect (30.3 µM, […]): -111.9%

CCC(C)NC(=O)c1nnn(-c2cccc3c2CCN(C)C3)c1C (stereo unspecified)
Percent Effect (30 µM, 30.03 µM): 31.65%

CN(C)CC1(O)CCN(C(=O)Cc2ccc(Cl)c(Cl)c2)C1 (stereo unspecified)
Percent Effect (30 µM, 30.03 µM): -2.195%

Cc1n[nH]cc1CNC1(c2ccc(F)cc2)CCCC1
Percent Effect (30.3 µM, […]): -110.9%

COc1cccc(O[C@H]2CCN(c3nc(C)cc(C)n3)CC[C@@H]2O)c1
Percent Effect (30.3 µM, […]): -10.89%

CCO[C@@H]1CO[C@@]2(CCN(Cc3ccc4c(c3)OCO4)C2)C1.O=C(O)C(F)(F)F
Percent Effect (30.3 µM, […]): 14.48%

CN1CC[C@]2(CN(CC3CCOCC3)C[C@H]2c2ccccc2)C1=O.O=C(O)C(F)(F)F
Percent Effect (30.3 µM, […]): -1.885%
